Our source for the Percent Effect values is ChEMBL document CHEMBL3988442, “University of Dundee, Small-Polar-MMV Screening Library” (2021).

The target of the assay is AMP-activated protein kinase, AMPK (Homo sapiens) (UniProt P54646+O43741+P54619+Q9UGJ0+Q9Y478+Q13131+Q9UGI9). The experiment in a line: AMP-dependent Kinase enzyme assay. An in vitro enzyme assay that detects ADP turnover that is directly proportional to AMPK activity. This uses naive AMPK that is activated during the assay with MK-8722. In kind it is functional. On the set-up: scale not given: direction of the effect not stated beside the values. As to conditions: 30 µM.
`O=C(CCC1CCCN(C(=O)CCN2CCCCO2)C1)N1CCCC1` (centres undefined): the Percent Effect is -2.7%.

Take `O=C1NCC(C(=O)NCc2ccccc2CN2CCOCC2)N1` (centres undefined): the Percent Effect is -5.09%. Regarding `C[C@@H]1CN(c2ccc(C#N)cn2)CC[C@@]1(O)C1CCOCC1`, the Percent Effect was -1.81%.

With `CN1CC(c2ccccc2)CC2(CCN(Cc3ncc[nH]3)CC2)C1` (centres undefined), the Percent Effect was -6.61%.

As to `CC(C)N(C)S(=O)(=O)c1ccc2c(c1)CCN(C(=O)c1cccnn1)C2`, the Percent Effect is -25.3%.

Turning to `COc1cccc(CN(C)Cc2[nH]c3ccccc3c2C)c1O`, the Percent Effect is -44.5%. Next, `Cc1ccccc1CCC(=O)N1CCc2ncnc(NCCO)c2CC1`: 0.622%; `CCSCC(C)NCc1ccccc1-n1ccnc1` (centres undefined): 7.25%; `CC(C)(C)NC(=O)CNc1ccc(Br)cn1`: 7.07%. On to `COc1ccc(CN(C)[C@@H]2COC[C@H]2c2ccc(F)cc2)c(OC)c1`, for which the Percent Effect came out at 10.5%. For `Cc1noc(C)c1CCCNC(=O)Nc1ccc2c(c1)COC2` the value was 16.7%. For the compound `Cc1noc(CN(C)c2nc(-c3ccco3)nc3c2CCN(C)CC3)n1`, the Percent Effect came to 3.37%.

For `Cc1ccsc1C(=O)NCc1ccnc(C2CCCOC2)n1` (centres undefined), the Percent Effect came to 11.8%. For `Cc1cc(C)c(C(=O)N2CCC3(CCCNC3)C2)cc1C` (centres undefined) the value was 7.09%. For `Cc1ccc(C(=O)NC2CCCN(C)C2)c(=O)[nH]1` (centres undefined) the value was -3.1%. Next, `COc1ccc(C(C)NCCC(N)=O)cc1F` (centres undefined): -6.1%. With `Cc1nnc(CN(Cc2cccc3c2OCO3)CC2CCCO2)n1C` (centres undefined), the Percent Effect is -6.12%. `COCc1nn(Cc2ccc(Cl)s2)c(=O)o1`: the Percent Effect turned out to be 6.29%. Take `COc1cccc(-c2ncc(CN3CC[C@H]4CC[C@@H](C3)N4)s2)c1`: the Percent Effect was determined as 7.14%. As to `CCN(Cc1cn(CC2CCNCC2)nn1)CC1CCCO1` (centres undefined), the Percent Effect came to 4.72%. Consider `Cc1ccc(-c2noc(C3CCN3C(=O)c3cc[nH]n3)n2)s1` (centres undefined), for which the Percent Effect turned out to be 16%. For `O=C(C1CC(c2ccccc2)=NO1)N1CCc2ccccc21` (centres undefined) the value was 13.9%; for `C[C@@H]1CN(CC(=O)NCc2ccccn2)C[C@]1(C)O`, 8.43%. Next, `Cc1cc(N2CCC3(CCCN(CCO)C3=O)C2)nc2ccccc12` (centres undefined): 9.84%. Consider `Cc1cc(C(=O)N(C)CCN(C)C(=O)OC(C)(C)C)oc1C`, for which the Percent Effect worked out at 5.9%. For `CC(CNC(=O)c1cnc[nH]1)Oc1ccccc1Br` (centres undefined) the value was 10.3%.

As for `COCc1nc(CN2CCN(c3ccc(OC)cc3)C(=O)C2C)no1` (centres undefined), the Percent Effect was determined as 6.42%.

With `O=C(NCC(O)c1cccc(O)c1)C1CCN(C2CCCCC2)CC1` (centres undefined), the Percent Effect was 0.496%. For `CCc1cc(=O)[nH]c(-c2ccc(NC(C)COC)nc2)n1` (centres undefined), the Percent Effect is -2.5%. For the compound `Cc1ccc(CNC(=O)c2ccc(=O)n(C)n2)c(OC2CCCC2)c1`, the Percent Effect is 12.3%. Next, `CCOc1cc(Cl)ccc1CNC(=O)c1ccc(=O)n(C)c1`: 10.5%; `Cc1ccnc(C2(C)CCCN2S(=O)(=O)c2ccccc2)n1` (centres undefined): -5.61%; `CN(C)c1ncccc1CNC(=O)NCC(c1cccs1)N(C)C` (centres undefined): -9.48%.

As for `CN(Cc1cc(Br)cn1C)C(=O)Cc1cccnc1`, the Percent Effect is -10.2%. For `Cc1nc(C(NS(=O)(=O)N(C)C)c2ccccc2F)no1` (centres undefined) the value was -2.57%; for `Cc1cc(C)n2c(CNCc3ccc(OC(F)F)cc3)cnc2n1`, -12.4%. Next, `CN(CCc1ccncc1)Cc1c(C2CCCC2)[nH]c2ncccc12`: 9.38%; `CSc1ccc(CNC2CCCc3c2cnn3C)cc1` (centres undefined): 7.44%. For `CC(C)CN(CC(F)(F)F)S(=O)(=O)c1cc(C(N)=O)n(C)c1` the value was -3.17%.
